Results taken from the supplement of paper PMC12297408.
Counter-ions that a name gives are not always drawn. About 40 (3%) of roughly 1,300 compounds showed activity. The sample as a whole holds a higher share of actives than the screen did. Values without a mark were called inactive.

System: Plasmodium falciparum NF54/iGP1_RE9H ulg8 stage V gametocytes
Test: gametocyte viability (luciferase signal relative to DMSO control) (% of DMSO control); higher = less gametocytocidal activity, active = 50 or less
Details: exposure time: 72 h
Outline: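 NF54/iGP1_RE9Hulg8 stage V gametocytes (day 12; ~2.5% gametocytemia, 3% hematocrit) were incubated with compounds at 10 µM or 1 µM final, in one well each, for 72 h at 37 °C in medium with 0.5% Albumax II. Luminescence after D-luciferin addition was read on an IVIS Lumina II. Viability refers to the mean of plate DMSO vehicle wells.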

Structure (SMILES)	gametocyte viability (concentration: 1 µM)	gametocyte viability (concentration: 10 µM)
CCCC1C(=O)N2C(N(C)C)=Nc3ccc(C)cc3N2C1=O (configuration not stated) [Azapropazone]	89.5	87.5
CN(C)CCCN1c2ccccc2Sc2ccc(C(F)(F)F)cc21 [Triflupromazine hydrochloride]	83.7	81.5
CCCCCNC(=N)N/N=C/c1c[nH]c2ccc(OC)cc12 [Tegaserod maleate]	88.4	6.12 (active)
CN1CCN(CCCN2c3ccccc3Sc3ccc(S(=O)(=O)N(C)C)cc32)CC1 [Thioproperazine dimesylate]	81.7	52.8
Clc1ccc2nsnc2c1NC1=NCCN1 [Tizanidine HCl]	93.4	98.4
O=C(O)c1ccccc1C(=O)Nc1ccc(S(=O)(=O)Nc2nccs2)cc1 [Phthalylsulfathiazole]	82.3	85.4
CCCCC(CC)CNC(=N)NC(=N)NCCCCCCNC(=N)NC(=N)NCC(CC)CCCC (configuration not stated) [Alexidine dihydrochloride]	36.2 (active)	0.515 (active)
CC(N)CCCC(C)(C)O (configuration not stated) [Heptaminol hydrochloride]	82.3	84.6
CN(N=O)C(=O)N[C@H]1C(O)O[C@H](CO)[C@@H](O)[C@@H]1O (mixture of isomers) [Streptozotocin]	84.7	92.1
COc1cc2nc(N3CCN(C(=O)C4CCCO4)CC3)nc(N)c2cc1OC (configuration not stated) [Terazosin hydrochloride]	96.5	92.6
CN(C)CC/C=C1/c2ccccc2COc2ccc(CC(=O)O)cc21 [Olopatadine hydrochloride]	77.9	86.5
COc1ccc2[nH]c([S+]([O-])Cc3ncc(C)c(OC)c3C)nc2n1 (configuration not stated) [Tenatoprazole]	90.8	79.8
CCOC(=O)c1ccc(OC(=O)CCCCCNC(=N)N)cc1 [Gabexate mesilate]	88.8	92
O=C1CN(/N=C/c2ccc([N+](=O)[O-])o2)C(=O)N1 [Nitrofurantoin]	83.4	82.5
CN1CCCCC1CCN1c2ccccc2Sc2ccc([S+](C)[O-])cc21 (configuration not stated) [Mesoridazine besylate]	88.9	88.7
CCCCCCC[N+](CC)(CC)CCCCc1ccc(Cl)cc1 [Clofilium tosylate]	97.3	47.8 (active)
O=C(O)CN(CCN(CC(=O)O)CC(=O)O)CCN(CC(=O)O)CC(=O)O [Pentetic acid]	101	101
COC(=O)C1=C(C)NC(C)=C(C(=O)OC)C1c1ccccc1[N+](=O)[O-] [Nifedipine]	91.8	80.7
CC(Oc1c(Cl)cccc1Cl)C1=NCCN1 (configuration not stated) [Lofexidine]	92.5	90.5

Structure (SMILES)	gametocyte viability (concentration: 1 µM)	gametocyte viability (concentration: 10 µM)
COc1ccccc1N1CCN(CCCCNC(=O)c2ccc3ccccc3c2)CC1	82.8	73.7
CCC(=O)OCC(=O)[C@@]1(OC(=O)CC)[C@H](C)C[C@H]2[C@H]3[C@H]([C@@H](O)C[C@@]21C)[C@@]1(C)C=CC(=O)C=C1C[C@H]3Cl [Alclometasone dipropionate]	83.6	78.3
O=C1c2c(O)cccc2Cc2cccc(O)c21 [Anthralin]	89.3	86.9
CN1CCN(C(c2ccccc2)c2ccc(Cl)cc2)CC1 (configuration not stated) [Chlorcyclizine hydrochloride]	96.9	91.7
N=C(NCCCCCCNC(=N)NC(=N)Nc1ccc(Cl)cc1)NC(=N)Nc1ccc(Cl)cc1 [Chlorhexidine]	92.1	1.08 (active)
NC(=O)N/N=C/c1ccc([N+](=O)[O-])o1 [Nitrofural]	90.1	89.1
CCOC(=O)NNc1nncc2ccccc12 [Todralazine hydrochloride]	86.1	76.5
CCC1=C(C)CN(C(=O)NCCc2ccc(S(=O)(=O)NC(=O)N[C@H]3CC[C@H](C)CC3)cc2)C1=O [Glimepiride]	97.7	101
CC=C(C)C(=O)OC1C(OC(C)=O)C2(CO)C(O)CC3(C)C(=CCC4C5(C)CCC(OC6OC(C(=O)O)C(OC7OC(CO)C(O)C(O)C7O)C(O)C6OC6OC(CO)C(O)C(O)C6O)C(C)(CO)C5CCC43C)C2CC1(C)C (stereo not drawn) [Beta-Escin]	90.1	93.2
COc1cc2nc(N3CCN(C(=O)C4COc5ccccc5O4)CC3)nc(N)c2cc1OC (configuration not stated) [Doxazosin mesylate]	86.5	63.2
CC1(C)O[C@@H]2C[C@H]3[C@@H]4C[C@H](F)C5=CC(=O)C=C[C@]5(C)[C@@]4(F)[C@@H](O)C[C@]3(C)[C@]2(C(=O)CO)O1 [Fluocinolone acetonide]	83.3	83.3
O=C1Cc2cc(CCN3CCN(c4nsc5ccccc45)CC3)c(Cl)cc2N1 [Ziprasidone  Hydrochloride]	82.9	71.6
COC1=CC(=O)C[C@@H](C)[C@]12Oc1c(Cl)c(OC)cc(OC)c1C2=O [Griseofulvin]	89.3	84.6
CC(C)(C)NC(=O)[C@@H]1CN(Cc2cccnc2)CCN1C[C@@H](O)C[C@@H](Cc1ccccc1)C(=O)N[C@H]1c2ccccc2C[C@H]1O [Indinavir sulfate]	67	40 (active)
CCCCNc1c(C(=O)OCC)c(C)nc2c1cnn2CC [Tracazolate hydrochloride]	88.5	76.3
CCC(C)(C)c1ccc(CC(C)CN2C[C@@H](C)O[C@@H](C)C2)cc1 (some centres not stated) [Amorolfine hydrochloride]	79.2	71.3
COc1cc(C(=O)OCCCN2CCCN(CCCOC(=O)c3cc(OC)c(OC)c(OC)c3)CC2)cc(OC)c1OC [Dilazep dihydrochloride]	85.4	94.7
C[C@]12CC[C@@H]3c4ccc(O)cc4CC[C@H]3[C@@H]1C[C@@H](O)[C@@H]2O [Estriol]	94.6	92.2
c1coc(CNc2ncnc3nc[nH]c23)c1 [6-Furfurylaminopurine]	86.5	75.6

Structure (SMILES)	gametocyte viability (concentration: 1 µM)	gametocyte viability (concentration: 10 µM)
CN(C)CCN1C(=O)c2ccccc2N(C)c2ccccc21 [Dibenzepine hydrochloride]	84.8	91.3
O=C(N/N=C/c1ccc([N+](=O)[O-])o1)c1ccc(O)cc1 [Nifuroxazide]	95.9	30.6 (active)
Nc1ccc(/N=N/c2ccccc2)c(N)n1 [Phenazopyridine hydrochloride]	88.3	48.1 (active)
Cc1cc(C2CCCCC2)n(O)c(=O)c1 [Ciclopirox ethanolamine]	85.5	86.8
COc1cc2nc(N3CCN(C(=O)c4ccco4)CC3)nc(N)c2cc1OC [Prazosin hydrochloride]	90.8	42.9 (active)
CCN[C@H]1C[C@H](C)S(=O)(=O)c2sc(S(N)(=O)=O)cc21 [Dorzolamide hydrochloride]	80.2	87.2
Cc1c(C)c2c(c(C)c1O)CCC(C)(COc1ccc(CC3SC(=O)NC3=O)cc1)O2 (configuration not stated) [Troglitazone]	81.7	76.3
NNc1nncc2ccccc12 [Hydralazine hydrochloride]	94.8	12.8 (active)
CN1CCc2c(c3ccccc3n2Cc2ccccc2)C1 [Mebhydroline 1,5-naphtalenedisulfonate]	88.8	83.3
NC[C@@H]1O[C@H](O[C@H]2[C@@H](O)[C@H](O[C@@H]3[C@@H](O)[C@H](N)C[C@H](N)[C@H]3O[C@H]3O[C@H](CN)[C@@H](O)[C@H](O)[C@H]3N)O[C@@H]2CO)[C@H](N)[C@@H](O)[C@@H]1O [Neomycin sulfate]	81.7	84.7
N/C(=N\C(=O)c1nc(Cl)c(N)nc1N)NCc1ccccc1 [Benzamil hydrochloride]	88.7	81.1
CSc1ccc2c(c1)C(N1CCN(C)CC1)Cc1ccccc1S2 (configuration not stated) [Methiothepin maleate]	86.1	75.3
CN(C)CCOC(c1ccccc1)c1ccccc1.Cn1c(=O)c2[nH]c(Cl)nc2n(C)c1=O [Dimenhydrinate]	89	94
CC[C@@H]1C(=O)OC[C@@H]1Cc1cncn1C [Pilocarpine nitrate]	98.2	98
Nc1ccccc1S(N)(=O)=O [2-Aminobenzenesulfonamide]	98	95.8
Cc1scc2c1N(C(=O)CN1CCN(C)CC1)c1ccccc1NC2=O [Telenzepine dihydrochloride]	97.8	96.3
Cc1ccccc1C(OCCN(C)C)c1ccccc1 (configuration not stated) [Orphenadrine hydrochloride]	84.4	87.5
CC(=O)N(O)CCCCCNC(=O)CCC(=O)N(O)CCCCCNC(=O)CCC(=O)N(O)CCCCCN [Deferoxamine mesylate]	90.6	82.7
